From PubChem
MARV entry inh – inhibitors of Marburg virus binding or cell entry; Marburg virus pseudotyped entry inhibition, cell reporter; Potency, µM (titrated, usually from 37.8 µM), without a hit: at the top dose activity change, negative = inhibition, most hits filed as inhibitors; hit rate 1.8% among 300,000; AID 540276; calls by dose curve; tested in HEK293 cells; also: potency is read from the fitted curve at half-maximal effect; % is scaled to controls: 0 for no effect and ±100 for the full control effect
LASV entry inh – blocks Lassa virus binding to or entry into cells; Potency, µM (doses to about 37.9 µM), inactives show at the highest dose activity change, negative = inhibition, hits mostly inhibitors; hit rate 1.2% among 300,000; Lassa virus pseudotype entry inhibition, cell reporter; calls by dose curve; tested in HEK293 cells; also: potency is read from the fitted curve at half-maximal effect; % is scaled to controls: 0 for no effect and ±100 for the full control effect; nearly all actives have a fitted effect of over 50% in size
Cycloheximide cs – counter-screen for Shiga toxin inhibitors: cycloheximide protein synthesis inhibition; max response, %; cell reporter, cycloheximide protein synthesis inhibition counterscreen; hit rate 12% among 300,000; in the data active = max response mostly above about 13%, no sharp cut-off; inactive = mostly below about 14%; also: read at 38.3 µM for the half of the compounds with a filed dose; 0% is about no effect
Shiga inhibitor – inhibitors of Shiga toxin in Vero cells. Vero cells, Shiga toxin protein synthesis inhibition reporter. hit rate 9.2% among 290,000. inhibition, % at 38.7 µM; in the data active = inhibition mostly above about 28%, no sharp cut-off; inactive = mostly below about 43%; also: 0% is about no effect
Numbers without * were called inactive; ? = inconclusive; . = no result given; [ ] = remark or other dose. In the library only some 12% were active in any assay of this set; here they are far more common.

SMILES	MARV entry inh	LASV entry inh	Cycloheximide cs	Shiga inhibitor
NS(=O)(=O)c1ccc(CNC(=O)CNC(=O)c2ccc(F)cc2)cc1	.	.	14.9*	67.8*
COC(=O)C1CCN(C(=O)/C=C/c2ccccc2)CC1	?	?	18.0	41.3*
Cc1cc(C(=O)CSc2n[nH]c(-c3ccccc3F)n2)c(C)n1Cc1cccs1	-24.8%[46.1 µM]	-25.2%	17.0*	38.8
N#Cc1cc2c(nc1SCC(=O)Nc1nccs1)CCCCC2	?	?	49.2*	94.1*
COc1ccc(S(=O)(=O)NCCS(=O)(=O)N2CCN(c3ccccc3)CC2)cc1OC	.	4.0%[46.1 µM]	.	.
CSc1ccccc1OCc1cc(C(=O)N2CCC[C@H]2C(N)=O)no1	.	.	17.7	27.5
COc1ccc(OC)c(S(=O)(=O)Nc2ccc(O)c3ccccc23)c1	?	?	25.9*	34.6*
Cc1cc(C)c2nc(N(CCCN(C)C)C(=O)c3ccc4c(c3)CCCC4)sc2c1	?	11.2µM*	.	.
COc1ccc(C2=Nn3c(nnc3C(F)(F)F)SC2)cc1	.	.	-1.1	-8.5
COc1ccc(OCC(=O)Nc2ccc3oc(-c4ccncc4)nc3c2)cc1	16.0%[46.1 µM]	?	0.7	-11.8
COc1ccc(Nc2oc(-c3ccc(Cl)cc3)nc2C#N)cc1	?	-4.2%	30.4*	84.3*
C=CCSc1nccc(-c2nn(-c3ccc(C)cc3)ccc2=O)n1	?	3.16µM*	-2.6	-9.0
O=C1c2ccccc2C(=O)N1CCSC(=S)N1CCOCC1	7.1%	5.2%	26.4*	51.3
COc1ccc(C)cc1NC(=O)C1CCN(S(=O)(=O)c2ccc3c(c2)CCCN3C(C)=O)CC1	.	7.7%[46.1 µM]	.	.
CCC(C)(C(=O)NC1CCCC1)N(C(=O)CC1NC(=O)NC1=O)c1c(C)n(C)n(-c2ccccc2)c1=O (stereo not given)	22.8%[46.1 µM]	12.3%	-7.1	-15.0
Cc1ccc2c(c1)CCCN2C(=O)c1ccc2c(c1)OCO2	-1.2%	4.2%	-3.0	-0.5
Cc1csc(SCC(=O)c2cc(C)n(Cc3cccs3)c2C)n1	0.501µM*	0.794µM*	16.8*	31.6*
CCC1CCCN1Cn1cnc2c([nH]c3ccc(OC)cc32)c1=O (stereo not given)	-1.0%	14.8%	4.8	18.9
CCCCN(C(=O)Cc1coc2cc(C)c(C)cc12)c1c(N)n(Cc2ccccc2)c(=O)[nH]c1=O	?	9.4%[46.1 µM]	.	.
Nc1cc(-c2ccccc2)c[nH]c1=O	.	.	4.1	25.5
CC(C)n1cnc2cc(NCc3nc4ccccc4n3C)ccc21	?	?	72.7*	81.8*
Cc1cccn2c(=O)c(/C=C(\C#N)c3nc4ccccc4n3C)c(Oc3ccc(Cl)cc3)nc12	?	-15.0%[46.1 µM]	.	.
CCN(CC)C(=O)CSc1nnc(-c2ccco2)o1	-13.2%[46.1 µM]	-8.5%	23.1*	46.6*
CCN1C(=O)C(CC(=O)Nc2ccc(Br)cc2)N(CCCc2ccccc2)C1=S (stereo not given)	?	12.6µM*	8.5	-13.1
O=C(Cc1cccc2ccccc12)Nc1nc2ccccc2[nH]1	?	9.1%	-1.7	-38.8
SMILES	MARV entry inh	LASV entry inh	Cycloheximide cs	Shiga inhibitor
O=C(N/N=C/c1cc(Br)c(Br)o1)c1cccnc1	-24.1%	-16.4%	8.3	-1.9
CCn1cnc2cc(NCc3nc4ccccc4n3Cc3ccccc3)ccc21	?	10µM*	32.6*	50.4*
COc1ccccc1-c1nnc(SCC(=O)N2CCCC2)o1	-5.1%[46.1 µM]	-16.2%	8.8	39.6*
O=C(N/N=C/c1ccc2c(c1)OCO2)c1cccs1	?	?	55.7*	67.9*
O=C(CN1CCCCC1)Nc1nc(-c2ccccc2)cs1	-29.7%[46.1 µM]	-21.9%[46.1 µM]	34.6*	35.0*
Cc1ccc(-n2c(C)cc(C(=O)C(=O)Nc3ccccc3)c2C)c(C)c1	-2.3%[46.1 µM]	-14.2%[46.1 µM]	.	.
Nc1ccc2nc(-c3ccc(-c4nc5ccc(N)cc5[nH]4)cc3)[nH]c2c1	.	.	-3.2	33.2
C/C(=N/N=C(\C)c1ccccc1O)c1ccccc1O	?	-2.2%[46.1 µM]	24.0*	38.5*
Cc1cc(NC(=O)NC(=O)c2ccc(F)cc2F)n[nH]1	?	16µM*	19*	43*
Cc1sc(NC(=O)c2ccco2)c(CN2CCN(c3ccc(F)cc3)CC2)c1C	?	2.5%	0.5	1.3
COc1ccc(NC(=O)C2CCC(C(C)(C)C)CC2)cc1S(=O)(=O)N1CCCCC1 (stereo not given)	11.2µM*	?	-1.4	0.0
C=CCN=Cc1sc2ccc(OCC)cc2c1O	.	.	50.9*	152.5*
CCC(=O)Nc1cccc(-c2cnc3ccccc3n2)c1	?	?	47.1*	35.7*
Cc1c(N=Nc2ccc(O)cc2)c(=O)n(-c2ccccc2)n1C	18.4%[46.1 µM]	-7.7%	-1.4	-8.2
COc1ccc(-c2cc(C(F)(F)F)n3nc(C(=O)Nc4ccccc4SC)cc3n2)cc1OC	2.8%[46.1 µM]	-3.2%[46.1 µM]	.	.
COc1ccc(NC(=O)Nc2cnccn2)cc1	.	.	35.7*	48.0*
CSc1ccccc1OCc1cc(C(=O)NCC(C)(C)N2CCOCC2)no1	-0.7%[46.1 µM]	?	7.5	54.5
CC1CCN(c2ccc(NC(=O)Cc3ccccc3)cc2)CC1	-0.1%[46.1 µM]	19.7%[46.1 µM]	14.4	15.9
CC(=O)Nc1ccc(NC(=O)CSc2nncn2C)cc1	10.3%[46.1 µM]	-10.0%[46.1 µM]	-1.9	-11.7
Cc1cc(Cl)ccc1OCC(=O)N1CCCCC1	-1.4%	16.4%	46.5*	63.8*
Cc1ccc(C)n1-c1nnc(N2CCCC(C(=O)NCc3cccc(F)c3)C2)s1 (stereo not given)	-29.9%[46.1 µM]	-10.9%[46.1 µM]	.	.
Cc1ccc(N2C(=O)N(CC(=O)Nc3ccccc3C)C(=O)C2C)cc1 (stereo not given)	4.8%	0.0%	19.5*	18.1*
Cn1c(=O)[nH]c(=O)c2c1nc(N(CCO)Cc1ccccc1)n2CCCc1ccccc1	.	.	-9.9	-14.2
COc1cc(C(=O)Nc2ccc3c(c2)OCO3)c([N+](=O)[O-])cc1OC	9.8%	1.2%	-0.8	16.4
Cc1ccc(OCC(=O)Nc2cc(NC(=O)COc3ccc(C)c(C)c3)cc(C(=O)O)c2)cc1C	.	.	1.0	8.9
SMILES	MARV entry inh	LASV entry inh	Cycloheximide cs	Shiga inhibitor
CC1C/C(=N\NC(=S)NC(C)C)CC(C)(C)C1 (stereo not given)	-22.3%[46.1 µM]	-23.4%	-4.1	-4.2
Cc1cc(C(=O)OC(C)C(=O)Nc2nc(-c3ccccc3)cs2)c(C)o1 (stereo not given)	?	13µM*	7.2	3.5
COc1ccc2nc(-n3c(C)ccc3C)sc2c1	10.5%	0.7%	22.4*	77.4*
COc1cc(/C=C/C(=O)N2CCCc3ccccc32)cc(OC)c1OC	?	?	1.2	2.6
COc1cccc(C(=O)NCCS(=O)(=O)NC2CCCC2)c1	6.3%	3.7%	.	.
CC1CCN(c2ccc(NC(=O)c3cccnc3)cc2)CC1	2.8%	4.0%	33.1*	54.6*
Cc1ccccc1-c1nc2cc(NC(=O)Cc3ccc(Cl)cc3)ccc2o1	.	-0.3%[46.1 µM]	.	.
CC1CCC(NC(=O)c2ccc(/C=C3\Oc4ccccc4N(C)C3=O)cc2)CC1 (stereo not given)	5.0%	.	25.0*	41.9
CC(=O)Nc1ccc(SCC(CC(C)C)N2CCN(CC(C)C)CCC2=O)cc1 (stereo not given)	.	.	-10.0	-13.5
COc1cc(/C=C/C(=O)OCC(=O)Nc2ccc(S(N)(=O)=O)cc2)ccc1O	.	.	28.2*	-7.5
CC1CCCN(C(C(=O)NC2CCCCC2)c2cc3c(cc2[N+](=O)[O-])OCO3)C1 (stereo not given)	28.7%	?	53.0*	108.4*
